The whole screen tested about 16,000 compounds, of which about 5,700 (36%) were called active. Inconclusive results (about 24%) are left out. Calls follow the shape of the dose curve; as a rule, active = well fitted curve in the direction sought with a large enough effect; inconclusive = small, poorly fitted or top-dose-only effect, or effect the other way; inactive = no such curve, though single readings can be large or run the other way. The list shows a part of the results.
% is scaled to controls: 0 for no effect and ±100 for the full control effect.

This assay deals with Cytochrome P450 1A2 (Homo sapiens) (UniProt P05177). The assay can be described thus: Cytochrome panel assay with activity outcomes. The conditions noted are these: recombinant CYP, pro-luciferin dealkylation, luminescence, p450-cyp1a2; series mostly up to 57.1 µM.
Chain of Cytochrome P450 1A2 (Homo sapiens) (P05177 whole entry, looked up): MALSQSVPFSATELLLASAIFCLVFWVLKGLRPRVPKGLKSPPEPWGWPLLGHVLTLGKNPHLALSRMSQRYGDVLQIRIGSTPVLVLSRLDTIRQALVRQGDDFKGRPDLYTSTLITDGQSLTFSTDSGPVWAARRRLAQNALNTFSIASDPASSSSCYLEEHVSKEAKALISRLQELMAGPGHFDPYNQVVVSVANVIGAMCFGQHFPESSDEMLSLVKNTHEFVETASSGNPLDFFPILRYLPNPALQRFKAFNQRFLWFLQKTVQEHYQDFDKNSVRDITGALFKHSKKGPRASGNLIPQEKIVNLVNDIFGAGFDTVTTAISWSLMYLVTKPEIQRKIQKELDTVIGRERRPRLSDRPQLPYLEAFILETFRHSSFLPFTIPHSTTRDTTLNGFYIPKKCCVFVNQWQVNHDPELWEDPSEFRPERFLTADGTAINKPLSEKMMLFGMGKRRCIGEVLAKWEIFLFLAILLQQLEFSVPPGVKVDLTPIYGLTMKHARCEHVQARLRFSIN
On to `CCCN1C(=O)C2(/C(=C(\O)c3ccc4c(c3)OCCO4)C(=O)C(=O)N2CCCOC)c2ccccc21` (stereo not given), for which the AC50 entry was “inactive”.

Consider `C/C(=C\c1ccc(Cl)cc1)C(C)(C)C(=O)O`, for which the activity, negative = inhibition is -17.1% [at 11.4 µM] (inactive).

Turning to `CCC(CC)C(=O)Nc1c2cnn(-c3ccccc3)c2nc(=O)n1-c1ccccc1`, the AC50 result is “inactive”.

Consider `COc1cccc(-c2noc(-c3cccnc3)n2)c1`, for which the AC50 is 2.82 µM (active).

As to `COc1cc(CNn2nnnc2N)ccc1OCc1c(Cl)cccc1Cl`, the AC50 is 7.08 µM (active).

As for `O=c1c(-c2ccc(Cl)cc2)nc2cnc(N3CCNCC3)nc2n1Cc1cccs1`, the AC50 is 12.6 µM (active).

As for `CSCC[C@@H]1NC(=O)C/C=C\[C@@H](C)COC(=O)[C@H](C)COC1=O`, the activity, negative = inhibition is -2.99% [at 11.4 µM] (inactive).

Turning to `CCOc1cc(/C=N/NC(=O)c2cc(C)[nH]n2)ccc1OC(=O)c1ccc([N+](=O)[O-])cc1`, the AC50 entry was “inactive”.

As to `CCOc1ccc(C2C(C(=O)O)c3ccccc3C(=O)N2CCN2CCOCC2)cc1` (stereo not given), the AC50 entry is “inactive”.

In the case of `COc1ccc(-n2c(=O)c(C)nc3cncnc32)cc1`, the AC50 entry was “inactive”.

Turning to `CC(C)CN1CC2(CCN(C(=O)c3cccc(F)c3)CC2)C1`, the AC50 entry is “inactive”.

In the case of `O=C(CN1CCN(c2ccc(Cl)cc2)CC1)Nc1cccc(F)c1`, the AC50 was 12.6 µM (active).

For the molecule `CCN(CC)c1nc(Nc2ccccc2)nc(Oc2ccc(C(=O)OC)cc2)n1`, the AC50 is 12.6 µM (active).

Regarding `Cc1cc(/C=C2\SC(=S)NC2=O)c(C)n1C`, the AC50 is 5.01 µM (active).

`COc1cccc(C=NC=Nc2cccc(OC)c2)c1`: the AC50 is 1 µM (active).

In the case of `CCOc1ccc(C(=O)O)cc1OC`, the AC50 entry is “inactive”.

In the case of `Cc1cc(C(=O)CSc2nnc(-c3ccccc3)o2)c(C)n1CC1COc2ccccc2O1` (stereo not given), the AC50 result is “inactive”.

For `COc1ccccc1N(CC(=O)NCC1CCCO1)C(=O)CNS(=O)(=O)c1ccc(C)cc1` (stereo not given), the AC50 result was “inactive”.

For the molecule `CCn1c(CSCc2ccc(C)cc2)nnc1SCC(=O)NCc1ccccc1`, the AC50 entry was “inactive”.

With `OCCN(CO)CO`, the activity, negative = inhibition was -9.46% [at 11.4 µM] (inactive).

`CN(C)S(=O)(=O)Oc1cccc(C(=O)Nc2ccccc2Cl)c1`: the AC50 was 2 µM (active).

For `CCN1C(=O)[C@H]2[C@H]3[C@H](O)[C@H](O)C/C(=N/OCC[C@H]4C=C[C@H](OC(C)=O)[C@@H](COC(C)=O)O4)[C@@H]3CC[C@@H]2C1=O`, the activity, negative = inhibition is -1.02% [at 11.4 µM] (inactive).

As to `CO/N=C(/C)CCC(=O)OC[C@@H]1O[C@H](C#Cc2ccccc2)C=C[C@@H]1Oc1ccc(C)cc1`, the activity, negative = inhibition was -10.1% [at 11.4 µM] (inactive).

As to `CC(=O)Nc1ccc(S(=O)(=O)N2CCN(c3nc(NC4CCCC4)c4ccccc4n3)CC2)cc1`, the AC50 result is “inactive”.

With `COc1ccc(CNc2ncnc3ccc(-c4ccccc4C#N)cc23)c(OC)c1`, the AC50 was 6.31 µM (active).

For the molecule `Cc1ccc(NC(=O)CSc2nnc(-c3ccncc3)o2)cc1`, the AC50 entry is “inactive”.

For `COc1cc(C(=O)NCCC(C)C)c([N+](=O)[O-])cc1OC`, the AC50 entry is “inactive”.

In the case of `Cc1cccc(C(=O)NCN2CCN(c3ccccc3C#N)CC2)c1`, the concentration at half-maximal activity (AC50) is 20 µM (active).

Turning to `COc1ccc(CCN(C(=O)C(F)(F)F)C(C(=O)NC2CCCC2)c2cccs2)cc1` (stereo not given), the AC50 is 12.6 µM (active).

For `CNc1nc(Cl)nc(NC(C)(C)C)n1`, the AC50 was 8.91 µM (active).

For the molecule `O=C(CSc1nc2ccccc2c(=O)n1NC(=O)Cc1ccccc1)NCc1ccccc1Cl`, the AC50 was 15.8 µM (active).

Take `CC[C@H](CN(C)C)C(=O)c1ccco1`: the activity, negative = inhibition was -9.05% [at 11.4 µM] (inactive).

For `O=C(Nc1ccc2c(c1)OCCO2)c1cccc2nc3ccccc3nc12`, the AC50 is 2 µM (active).

With `CO/N=C(\C)CCN1CCCCc2nc(C)c(C)cc21`, the activity, negative = inhibition is -3.72% [at 11.4 µM] (inactive).

`O=c1c(-c2cccc(F)c2)nc2cncnc2n1-c1ccccc1`: the AC50 was 10 µM (active).

As for `O=C(Cc1ccccc1)Nc1nc(=O)c2ccccc2s1`, the AC50 is 2.24 µM (active).

On to `Cc1nnsc1SC(C)C(=O)O` (stereo not given), for which the AC50 entry was “inactive”.

As to `O[C@H](COc1ccccc1)CN1CCCCC1`, the activity, negative = inhibition was -3.85% [at 11.4 µM] (inactive).

Consider `Cc1cc(C)c(-c2cc([C@H](C)O/N=C\[C@@H](C)[C@H](OCc3ccccc3)C(C)C)on2)c(C)c1`, for which the activity, negative = inhibition was 5.92% [at 11.4 µM] (inactive).

Take `O=C(CSc1n[nH]c(-c2ccccc2O)n1)N1CCCc2ccccc21`: the AC50 is 2 µM (active).

With `Cc1ccc(C2/C(=C(/O)c3ccc(Cl)cc3)C(=O)C(=O)N2CC2CCCO2)o1` (stereo not given), the AC50 result is “inactive”.

For `Cc1ccc(C(=O)Nc2ccc(C(=O)/C=C/c3cccs3)cc2)cc1`, the AC50 result is “inactive”.

On to `OCCN(C=NC1=NN(c2cccc(C(F)(F)F)c2)CC1)CCO`, for which the AC50 is 2.82 µM (active).

On to `CCn1cc(C(=O)O)c(=O)c2cc(F)c(N3CCNCC3)nc21`, for which the AC50 entry is “inactive”.

In the case of `NC(=O)NC(=O)Nc1ccccc1Cl`, the AC50 was 4.47 µM (active).

Regarding `CCNc1ncc2nc(-c3ccc(Cl)cc3)c(=O)n(C)c2n1`, the AC50 was 0.398 µM (active).

On to `O=C(CN(c1ccccc1)S(=O)(=O)c1ccccc1[N+](=O)[O-])NN=C1CCCCCCC1`, for which the AC50 result is “inactive”.

For the molecule `COC(=O)N1CCC2(CCCN(Cc3ccccc3)C2)CC1`, the AC50 result is “inactive”.

In the case of `CN(C)Cc1ccccc1-c1ccc2ncnc(N(C)C)c2c1`, the AC50 is 12.6 µM (active).

For `CCC(C)NC(=O)C1CCN(C(=O)c2ccccc2)CC1` (stereo not given), the AC50 result is “inactive”.

For the molecule `CCNC(=S)N1CCC(NC(=O)C2CCCCC2)CC1`, the AC50 result was “inactive”.

As for `CC(C)(C)c1ccc(COC(=O)CNC(=O)CNC(=O)Cc2ccccc2)cc1`, the AC50 result is “inactive”.

Regarding `Cc1cccc(CNc2ncncc2-c2cccnc2)c1`, the AC50 is 0.794 µM (active).

For `COc1ccc(CN2CN=C(Nc3nc4ccccc4s3)NC2)cc1`, the AC50 is 12.6 µM (active).

`NC(N)=NC(N)=Nc1c(F)c(F)c(F)c(F)c1F`: the activity, negative = inhibition was 10.9% [at 2.29 µM] (inactive).

In the case of `Cn1c([N+](=O)[O-])cnc1CN1CCN(CCO)CC1`, the activity, negative = inhibition is 9.16% [at 2.29 µM] (inactive).

With `Cc1ccccc1N(C(=O)Cc1cccs1)C(C(=O)NCC1CCCO1)c1cccnc1` (stereo not given), the AC50 entry was “inactive”.

For the molecule `O=C(NCC1CCCO1)c1ccc2c(=O)n(Cc3ccco3)c(SCC(=O)N3CCCC3)nc2c1` (stereo not given), the AC50 entry is “inactive”.

As to `Cc1cc2c(cc1S(N)(=O)=O)S(=O)(=O)CCC2`, the activity, negative = inhibition was -16.8% [at 25.6 µM] (inactive).

As for `O=C(CC(=O)c1ccncc1)c1ccccc1`, the AC50 is 0.1 µM (active).

The AC50 is the concentration at which the activity in the assay is half-maximal.

(Values after PubChem BioAssay AID1851 (National Center for Advancing Translational Sciences (NCATS), 2009).)
